Experimental findings from ChEMBL document CHEMBL1157539, “Thousands of chemical starting points for antimalarial lead identification” (Nature, 2010) are described below.

The experiment has as its system HepG2. The experiment is described as follows: GSK_TCMDC: Percent inhibition of human HepG2 cell line. Test compounds present at 10uM. It counts as functional.
Take `CCN(CCCN1CCCCC1)c1cc(C)nc(Nc2ccc(Cl)cc2C)n1.O=C(O)C(F)(F)F`: the Inhibition is on record as 44%. `Cc1cc(NC(=O)[C@H](CC2CCCCC2)Nc2ccc(C#N)c3ccccc23)ccc1F.O=C(O)C(F)(F)F` showed an Inhibition of 21%. The molecule `c1cncc(CNc2ncc(-c3ccsc3)c(-c3nccs3)n2)c1` had an Inhibition of 0%. On to `CCOc1ccc(C(=O)Nc2cc(Br)c3c(c2)CNCC3)cc1Cl.Cl`, for which the Inhibition is on record as 13%. As for `Cl.O=C(Nc1ccc(C(=O)Nc2ccc(C3=NCCN3)cc2)cc1)Nc1ccc(C2=NCCN2)cc1`, the figure is 0%.

As for `O=C(O)C(F)(F)F.O=S(=O)(NC1CCN(c2ccnc3cc(Cl)ccc23)C1)c1cccc(F)c1` (configuration not stated), the Inhibition is listed as 19%. As for `O=[N+]([O-])c1ccc2nc(Nc3ccc(Cl)c(Cl)c3)c(Nc3ccc(Cl)c(Cl)c3)nc2c1`, the figure is 1%; as for `COc1ccc(C2=C(Nc3ccc4oc5ccccc5c4c3)c3ccccc3C2=O)cc1`, 9%; as for `Nc1nc2c(cnn2CCCCCCCP(=O)(O)O)c(=O)[nH]1`, 0%. `COc1cc(C)nc2ccc(NC(=O)COCC(=O)Nc3ccc4nc(C)cc(OC)c4c3)cc12` returned an Inhibition of 67%.

Turning to `CC(=O)Nc1ccc(OCCCN(Cc2ccccc2C(F)(F)F)c2ccc(C(F)(F)F)c(C#N)c2)c(Cl)c1`, the Inhibition stood at 5%. In turn, `COc1ccc(C)cc1NC(=O)CSc1nc2cccnc2n1C1CCCCC1` registered an Inhibition of 14%. Under `COC(=O)c1cc(OC2CCOC2=O)cc2c1OC(C)(C)O2` (configuration not stated) stands 6%. `COc1ccc2nccc([C@H](O)CN3CCC(NCc4cc(C)c5c(c4)OCCO5)CC3)c2n1.Cl` displayed an Inhibition of 12%.

In turn, `Cc1cc(Nc2cccc(C(F)(F)F)c2)nc(Nc2cccc(C(F)(F)F)c2)n1` came in with an Inhibition of 0%. As to `NC(=O)c1ccsc1NC(=O)CNC(c1ccccc1)c1ccccc1`, the Inhibition was found to be 8%. In turn, `O=C(O)C(F)(F)F.OCC1CCN(Cc2ccc(-c3ccc(-c4nc5cc(F)ccc5[nH]4)s3)cc2)CC1` registered an Inhibition of 14%. `O=C(Nc1ccc(-c2ccc(-c3nc4ccccc4[nH]3)s2)cc1)Nc1ccc(Cl)c(Cl)c1`: the Inhibition worked out at 89%. Under `O=C(NCCN1CCCCC1)c1cccc(Nc2nccc(Nc3ccc(Oc4ccccc4)cc3)n2)c1` stands 50%; under `CC(C)n1ncc2c(C(=O)N3CCCc4ccccc43)cc(-c3ccccc3)nc21`, 5%; under `O=C(Nc1cccc(-c2nn3ncccc3c2-c2ccnc(Nc3ccc(N4CCOCC4)cc3)n2)c1)c1c(F)cccc1F`, 75%. Take `O=C(NCCc1cccc(Cl)c1Cl)c1ccc(N2CCN(c3ccncc3)CC2)nc1.O=C(O)C(F)(F)F`: the Inhibition is recorded as 38%. In turn, `CN1CCC(Oc2cc(CN3CC[C@H](NC(=O)c4ccc(Cl)c(Cl)c4)C3)ccc2I)C1.O=C(O)C(F)(F)F` (some centres not stated) returned an Inhibition of 68%. `CC(=O)c1cccc(NC(=O)N2CCCN(CCCCCNC(=O)/C=C/c3ccc(Cl)c(Cl)c3)CC2)c1` showed an Inhibition of 13%. Under `COc1ccc(-c2cccc(NC(=O)c3cccc(C#N)c3)c2)cc1CN1CCCN(C)CC1.O=C(O)C(F)(F)F` stands 22%; under `CC(C)Cn1cc(C2CCN(CCN3CCC(CNC(=O)c4ccc(NC(=O)c5ccc(Cl)cc5)cc4)CC3)CC2)c2ccccc21`, 28%; under `CCOC(=O)c1cn(CC)c2cc(N(C)CCc3ccc(OC)c(OC)c3)c(F)cc2c1=O.Cl`, 9%. Under `O=C(NC(c1ccccc1)c1ccc2cccnc2c1O)c1ccccc1` (configuration not stated) stands 53%. With `Cc1cccc2nc(-c3ccc(-c4ccc(CN5CCN(c6ccncc6)CC5)cc4)s3)[nH]c12.O=C(O)C(F)(F)F`, the Inhibition was 85%.

As for `Cc1ccc(Nc2nc3cc(Nc4ccnc(Nc5ccc(CS(C)(=O)=O)cc5)n4)ccc3o2)cc1`, the Inhibition was 54%. Molecule `COc1ccc(-c2ccc(CNC(=O)c3cccc(C#N)c3)c(F)c2)cc1CN1CCCN(C)CC1.O=C(O)C(F)(F)F` had an Inhibition of 8%. As to `CC(C)C[C@@H](/C=N/N1CCOC1=O)NC(=O)[C@H](CC(C)C)NC(=O)c1ccc(F)cc1`, the Inhibition was 1%. Turning to `COc1ccc(CNCc2ccccc2)cc1-c1ccc(S(=O)(=O)NCCN2CCCC2)c(C)c1.O=C(O)C(F)(F)F`, the Inhibition was determined as 33%. Molecule `Cl.N=c1n(CCN2CCCCC2)c2ccccc2n1CC(O)c1ccc(Cl)c(Cl)c1` (configuration not stated) had an Inhibition of 50%. Under `Cc1cc(N2CCCN(CC3CCCCC3)CC2)nc(Nc2ccc(Br)cc2)n1` stands 24%; under `Br.CCCc1cccc(C)c1OCCCON1C(=N)N=C(N)NC1(C)C`, 57%. For `O=C(COc1cnc2ccccc2n1)Nc1ccccc1Sc1ccc(Cl)cc1`, the Inhibition was 6%.
